Results published in PubChem BioAssay AID1159580 (chemical genetic matrix, 2015).
Several values for one entry are separate records, joined by “and”; a condition that tells them apart may be missing. Identical values can stand only once. Among all 5,500 compounds or so, about 2,000 (36%) were called active. Inconclusive results (about 18%) are left out. No stated cut-off is given here; in the data, active means normalized growth mostly below about 0.91 (no sharp cut-off); inconclusive means no clear call, values can overlap the other calls; inactive means mostly above about 0.92. Some of the results follow.

Assay: chemical genetic growth profiling, strain panel (AID 1159580);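 further: tested at 20 µM; growth read once vehicle control cultures reached saturation at 30 °C; 1 = growth at the plate median or of vehicle wells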
Settings: S. cerevisiae deletion strains, growth OD

Measured: normalized growth

COc1ccc(/C=C/C(=O)O)cc1OC
inactive: locus YAL013W, strain DEP1, stronger effect = lower value 1 | locus YAL021C, strain ccr4, stronger effect = lower value 1.04 | locus YAL026C, strain drs2, stronger effect = lower value 0.99 | locus YAL030W, strain snc1, stronger effect = lower value 0.999 | locus YBL061C, strain skt5, stronger effect = lower value 0.987 | locus YBR009C, strain hhf1, stronger effect = lower value 1.01 | locus YBR021W, strain FUR4, stronger effect = lower value 1.04 | locus YBR023C, strain chs3, stronger effect = lower value 1.01 | locus YBR171W, strain sec66, stronger effect = lower value 0.965 | locus YBR229C, strain ROT2, stronger effect = lower value 1.02 | locus YBR231C, strain swc5, stronger effect = lower value 0.981 | locus YBR279W, strain paf1, stronger effect = lower value 1 | locus YCL011C, strain gbp2, stronger effect = lower value 0.991 | locus YCL016C, strain dcc1, stronger effect = lower value 1.04 | locus YCL029C, strain bik1, stronger effect = lower value 1.02 | locus YCL061C, strain MRC1, stronger effect = lower value 0.995 | locus YCL069W, strain vba3, stronger effect = lower value 0.955 | locus YCR088W, strain abp1, stronger effect = lower value 0.984 | locus YDL005C, strain med2, stronger effect = lower value 0.979 | locus YDL035C, strain GPR1, stronger effect = lower value 1.14 | locus YDL040C, strain nat1, stronger effect = lower value 0.991 | locus YDL101C, strain DUN1, stronger effect = lower value 1 | locus YDL134C, strain PPH21, stronger effect = lower value 1.06 | locus YDL185W, strain tfp1, stronger effect = lower value 1 | locus YDL192W, strain arf1, stronger effect = lower value 1.03 | locus YDR001C, strain nth1, stronger effect = lower value 0.981 | locus YDR069C, strain doa4, stronger effect = lower value 0.97 | locus YDR101C, strain arx1, stronger effect = lower value 1.01 | locus YDR137W, strain rgp1, stronger effect = lower value 1.02 | locus YDR159W, strain sac3, stronger effect = lower value 0.94 | locus YDR162C, strain NBP2, stronger effect = lower value 1.13 | locus YDR195W, strain ref2 0.961 | locus YDR297W, strain sur2, stronger effect = lower value 0.984 | locus YDR318W, strain mcm21, stronger effect = lower value 1.03 | locus YDR334W, strain swr1, stronger effect = lower value 0.975 | locus YDR335W, strain msn5, stronger effect = lower value 0.984 | locus YDR388W, stronger effect = lower value 1.01 | locus YDR392W, strain spt3, stronger effect = lower value 0.943 | locus YDR502C, strain sam2, stronger effect = lower value 1.03 | locus YEL003W, strain gim4, stronger effect = lower value 0.981 | locus YEL037C, strain rad23, stronger effect = lower value 0.981 | locus YEL061C, strain CIN8 (second series), stronger effect = lower value 0.976 | locus YEL061C, strain CIN8, stronger effect = lower value 1.01 | locus YER015W, strain faa2, stronger effect = lower value 1 | locus YER016W, strain bim1, stronger effect = lower value 0.991 | locus YER110C, stronger effect = lower value 1 | locus YER111C, strain swi4, stronger effect = lower value 0.974 | locus YER155C, strain BEM2 (second series), stronger effect = lower value 0.958 | locus YER155C, strain BEM2, stronger effect = lower value 1.01 | locus YER167W, strain BCK2, stronger effect = lower value 1.01 | locus YFR010W, strain ubp6, stronger effect = lower value 0.955 | locus YGL078C, strain dbp3, stronger effect = lower value 1 | locus YGL086W, strain mad1, stronger effect = lower value 1.01 | locus YGL167C, strain pmr1, stronger effect = lower value 0.999 | locus YGL173C, strain kem1, stronger effect = lower value 0.979 | locus YGL227W, strain vid30, stronger effect = lower value 0.984 | locus YGL240W, strain doc1, stronger effect = lower value 0.989 | locus YGL253W, strain hxk2, stronger effect = lower value 0.942 | locus YGR078C, strain PAC10, stronger effect = lower value 1.09 | locus YGR135W, strain pre9, stronger effect = lower value 1.04 | locus YGR252W, strain gcn5, stronger effect = lower value 1.19 | locus YHR013C, strain ard1, stronger effect = lower value 0.993 | locus YHR027C, strain rpn1, stronger effect = lower value 0.992 | locus YHR030C, strain SLT2, stronger effect = lower value 0.949 | locus YHR079C, strain IRE1 (second series), stronger effect = lower value 0.998 | locus YHR079C, strain IRE1, stronger effect = lower value 0.958 | locus YHR094C, strain hxt1, stronger effect = lower value 0.996 | locus YHR129C, strain ARP1, stronger effect = lower value 1.02 | locus YHR142W, strain chs7, stronger effect = lower value 0.993 | locus YHR200W, strain rpn10, stronger effect = lower value 0.999 | locus YIL066C, strain RNR3, stronger effect = lower value 1.01 | locus YIL125W, strain kgd1, stronger effect = lower value 1.02 | locus YIR030C, strain dcg1, stronger effect = lower value 0.998 | locus YJL092W, strain hpr5, stronger effect = lower value 0.974 | locus YJL095W, strain BCK1 (second series), stronger effect = lower value 0.981 | locus YJL095W, strain BCK1, stronger effect = lower value 0.972 and 1.18 | locus YJL115W, strain asf1, stronger effect = lower value 0.998 | locus YJL129C, strain trk1, stronger effect = lower value 0.968 | locus YJL134W, strain LCB3, stronger effect = lower value 1.01 | locus YJL154C, strain vps35, stronger effect = lower value 0.976 | locus YJL164C, strain tpk1, stronger effect = lower value 1.03 | locus YJL166W, strain qcr8, stronger effect = lower value 0.999 | locus YJL168C, strain set2, stronger effect = lower value 1.01 | locus YJL187C, strain SWE1 (second series), stronger effect = lower value 1.03 | locus YJL187C, strain SWE1, stronger effect = lower value 1.01 | locus YJR043C, strain POL32, stronger effect = lower value 1.06 | locus YJR066W, strain TOR1, stronger effect = lower value 0.907 | locus YKL009W, strain mrt4, stronger effect = lower value 0.971 | locus YKL068W, stronger effect = lower value 0.988 | locus YKL085W, strain MDH1 (second series), stronger effect = lower value 1 | locus YKL085W, strain MDH1, stronger effect = lower value 1 | locus YKL160W, strain elf1, stronger effect = lower value 1.04 | locus YKR001C, strain vps1, stronger effect = lower value 1.08 | locus YKR026C, strain gcn3, stronger effect = lower value 0.963 | locus YKR091W, strain srl3, stronger effect = lower value 1.01 | locus YLL001W, strain dnm1, stronger effect = lower value 0.976 | locus YLL026W, stronger effect = lower value 0.997 | locus YLL041C, strain sdh2, stronger effect = lower value 0.992 | locus YLR027C, strain aat2, stronger effect = lower value 1 | locus YLR058C, strain SHM2, stronger effect = lower value 1.01 | locus YLR102C, strain apc9, stronger effect = lower value 0.996 | locus YLR113W, strain HOG1, stronger effect = lower value 0.968 | locus YLR221C, strain rsa3, stronger effect = lower value 0.95 | locus YLR258W, strain gsy2, stronger effect = lower value 1.02 | locus YLR262C, strain YPT6 (second series), stronger effect = lower value 0.995 | locus YLR268W, strain sec22, stronger effect = lower value 1.05 | locus YLR320W, strain mms22, stronger effect = lower value 0.99 | locus YLR342W, strain FKS1 (second series), stronger effect = lower value 1.01 | locus YLR342W, strain FKS1, stronger effect = lower value 1.01 | locus YLR357W, strain rsc2, stronger effect = lower value 0.988 | locus YLR370C, strain arc18, stronger effect = lower value 0.971 | locus YLR371W, strain rom2, stronger effect = lower value 1.02 | locus YLR384C, strain iki3, stronger effect = lower value 0.998 | locus YML016C, strain PPZ1, stronger effect = lower value 1 | locus YML032C, strain rad52, stronger effect = lower value 1.02 | locus YML120C, strain ndi1, stronger effect = lower value 1.01 | locus YML124C, strain tub3, stronger effect = lower value 0.994 | locus YMR058W, strain fet3, stronger effect = lower value 0.991 | locus YMR078C, strain ctf18, stronger effect = lower value 1.01 | locus YMR125W, strain sto1, stronger effect = lower value 0.974 | locus YMR129W, stronger effect = lower value 1 | locus YMR205C, strain PFK2, stronger effect = lower value 1.05 | locus YMR223W, strain ubp8, stronger effect = lower value 1.03 | locus YMR231W, strain pep5, stronger effect = lower value 0.965 | locus YNL067W, strain RPL9B, stronger effect = lower value 1 | locus YNL071W, strain lat1, stronger effect = lower value 0.998 | locus YNL128W, strain TEP1, stronger effect = lower value 1.02 | locus YNL183C, strain NPR1, stronger effect = lower value 0.904 | locus YNL209W, strain ssb2, stronger effect = lower value 1.01 | locus YNL233W, strain BNI4, stronger effect = lower value 1.12 | locus YNL248C, strain rpa49, stronger effect = lower value 0.958 | locus YNL250W, strain rad50, stronger effect = lower value 1.03 | locus YNL271C, strain bni1, stronger effect = lower value 1.02 | locus YNL298W, strain CLA4, stronger effect = lower value 1.05 | locus YNL307C, strain MCK1, stronger effect = lower value 1.01 | locus YNL322C, strain KRE1 (second series), stronger effect = lower value 0.981 | locus YNL322C, strain KRE1, stronger effect = lower value 1.01 | locus YNR049C, strain mso1, stronger effect = lower value 0.99 | locus YNR052C, strain pop2, stronger effect = lower value 1.02 | locus YOL012C, strain htz1 1.37 | locus YOL147C, strain pex11, stronger effect = lower value 1.01 | locus YOR001W, strain rrp6, stronger effect = lower value 0.926 | locus YOR061W, strain CKA2, stronger effect = lower value 0.995 | locus YOR069W, strain VPS5, stronger effect = lower value 1.01 | locus YOR070C, strain gyp1, stronger effect = lower value 0.999 | locus YOR080W, strain dia2, stronger effect = lower value 0.978 | locus YOR083W, strain WHI5, stronger effect = lower value 1.04 | locus YOR106W, strain vam3, stronger effect = lower value 1.02 | locus YOR136W, strain idh2, stronger effect = lower value 1.01 | locus YOR144C, strain elg1, stronger effect = lower value 1 | locus YOR184W, strain ser1, stronger effect = lower value 1.08 | locus YOR231W, strain MKK1, stronger effect = lower value 0.944 | locus YOR265W, strain rbl2, stronger effect = lower value 0.991 | locus YOR270C, strain vph1, stronger effect = lower value 0.977 | locus YOR290C, strain snf2, stronger effect = lower value 1.04 | locus YOR316C, strain cot1, stronger effect = lower value 1.01 | locus YPL051W, strain arl3, stronger effect = lower value 0.98 | locus YPL078C, strain atp4, stronger effect = lower value 1.03 | locus YPL106C, strain sse1, stronger effect = lower value 1.04 | locus YPL240C, strain hsp82, stronger effect = lower value 0.986 | locus YPL256C, strain CLN2, stronger effect = lower value 0.968 | locus YPR119W, strain clb2, stronger effect = lower value 1.01 | locus YPR141C, strain kar3, stronger effect = lower value 1 | locus YPR163C, strain tif3, stronger effect = lower value 1.02 | locus YPR167C, strain met16, stronger effect = lower value 1.03 | strain wtn01, stronger effect = lower value 1.02
active: locus YDL074C, strain BRE1, stronger effect = lower value 1.4 [resistant] | locus YGL248W, strain PDE1, stronger effect = lower value 1.12 [resistant] | locus YIL073C, strain SPO22, stronger effect = lower value 1.55 [resistant] | locus YLR039C, strain RIC1, stronger effect = lower value 1.42 [resistant] | locus YMR307W, strain GAS1, stronger effect = lower value 1.53 [resistant] | locus YOL006C, strain TOP1, stronger effect = lower value 1.83 [resistant]
